Molecules are shown by their SMILES. Records with an inconclusive call do not appear. Where a call stands in place of a potency, no number is given. The source made the active and inactive calls. Calls follow the shape of the dose curve; as a rule, active = well fitted cell-killing curve with a large enough effect; inconclusive = small, poorly fitted or top-dose-only effect, or effect the other way; inactive = flat fitted curve, though single readings scatter.

The experiment concerns SKOV3. In words: Primary qHTS to identify gynecologic anti-cancer compounds using libraries of approved drugs and bioactive compounds (AID 1345084). Also: nearly all actives have a fitted effect of over 55% in size. The note with it: Gynecologic cancer cell panel viability, ATPlite luminescence, 48 h; series mostly up to 57.5 µM. The method, boiled down: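 Cell viability after 48 h drug treatment, ATPlite luminescence readout; five doses.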
(In general: Quantitative high-throughput screening tests each substance at several concentrations.)
As for `CC1(C)CCC(C)(C)c2cc3c(cc21)Sc1ccccc1N=C3c1ccc(C(=O)O)cc1`, the Potency result was “inactive”.

For `O=C(O)c1n[nH]c2c1C[C@H]1C[C@@H]21`, the Potency result is “inactive”.

As to `COc1cc(C2Oc3c(O)cc(CCCO)cc3C2CO)ccc1O[C@H]1O[C@H](C)[C@@H](O)[C@H](O)[C@@H]1O` (some centres not stated), the Potency entry is “inactive”.

Take `CC(=C/C(=O)O)/C=C/[C@]1(O)[C@@]2(C)CO[C@]1(C)C[C@H](O[C@@H]1O[C@H](CO)[C@@H](O)[C@H](O)[C@H]1O)C2`: the Potency result is “inactive”.

For `CC1(C)CC[C@]2(C(=O)O)CC[C@]3(C)C(=CCC4[C@@]5(C)C[C@H](O)[C@H](O[C@@H]6OC[C@H](O)[C@H](O)[C@H]6O)[C@@](C)(CO)C5CC[C@]43C)[C@@H]2C1` (some centres not stated), the Potency result was “inactive”.

With `C1CCN2CC3C[C@@H](CN4CCCC[C@@H]34)[C@H]2C1`, the Potency entry is “inactive”.

On to `COc1ccc(C)c2sc(NC(=O)c3ccncc3)nc12`, for which the Potency result was “inactive”.

With `CC(C)[C@@H](C)/C=C/[C@@H](C)[C@H]1CC[C@H]2C3=CC=C4C[C@@H](O)CC[C@]4(C)[C@H]3CC[C@]12C`, the Potency result was “inactive”.

`COc1ccccc1CC(C(=O)O)N(C)C(=O)c1ccccc1` (configuration not stated): the Potency entry is “inactive”.

`C=C1[C@@H]2[C@H]3OC(=O)C(=C)[C@@H]3CC[C@@](C)(O)[C@@H]2C[C@@H]1O[C@@H]1O[C@H](CO)[C@@H](O)[C@H](O)[C@H]1O`: the Potency entry is “inactive”.

As to `COCCCNCC1COc2ccccc2O1` (configuration not stated), the Potency result is “inactive”.

`COc1cc(/C=C/C(=O)OC2CC(OC(C)=O)C(OC(C)=O)C3C2CCC2C(=O)OC(c4ccoc4)CC23C)ccc1O[C@@H]1O[C@H](CO)[C@@H](O)[C@H](O)[C@H]1O` (some centres not stated): the Potency result is “inactive”.
